Records with an inconclusive call do not appear. Calls of active or inactive are those of the source. The calls were made as follows, unless noted: active = hit-call score of the fitted dose curve at least 0.9, where 1 is the maximum; inactive = score below 0.9.
What was measured:
[1] = CCTE_Harrill_HTTr_Viability_DMEM_6hr: (Pilot) CCTE's 6-hour Cell Viability Assessment for the High-Throughput Transcriptomics (HTTr) Platform, in MCF-7 cells cultured in DMEM + 10% fetal bovine serum, Harrill Lab (AID 2283973)
Method in brief: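 Propidium iodide uptake imaged by high-content analysis after six hours of chemical treatment in an eight-concentration series. Cells: MCF-7 grown in DMEM with 10% fetal bovine serum; DMSO as baseline.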

[2] = CCTE_Harrill_HTTr_Viability_DMEM_12hr: (Pilot) CCTE's 12-hour Cell Viability Assessment for the High-Throughput Transcriptomics (HTTr) Platform, in MCF-7 cells cultured in DMEM + 10% fetal bovine serum, Harrill Lab (AID 2283974)
Method in brief: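 Propidium iodide dye exclusion imaged by high-content microscopy after 12 h chemical exposure (eight concentrations) of MCF-7 cells grown in DMEM plus 10% FBS; values fitted in both directions relative to DMSO.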

[3] = CCTE_Harrill_HTTr_Viability_DMEM_24hr: (Pilot) CCTE's 24-hour Cell Viability Assessment for the High-Throughput Transcriptomics (HTTr) Platform, in MCF-7 cells cultured in DMEM + 10% fetal bovine serum, Harrill Lab (AID 2283975)
Method in brief: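 Pilot study: propidium iodide dye exclusion, imaged by high content microscopy, after 24 h compound exposure (eight concentrations) in MCF-7 cultured in DMEM + 10% fetal bovine serum; DMSO served as negative control and baseline.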

[4] = CCTE_Harrill_HTTr_Viability_PRF_DMEM_6hr: (Pilot) CCTE's 6-hour Cell Viability Assessment for the High-Throughput Transcriptomics (HTTr) Platform, in MCF-7 cells cultured phenol red-free DMEM + 10% charcoal-stripped fetal bovine serum, Harrill Lab (AID 2283976)
Method in brief: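 Membrane integrity by high-content imaging of propidium iodide uptake, six hours after dosing with eight concentrations. Cells: MCF-7 grown in phenol red-free DMEM plus 10% charcoal-stripped serum; DMSO serves as baseline for bidirectional fits.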

[5] = CCTE_Harrill_HTTr_Viability_PRF_DMEM_12hr: (Pilot) CCTE's 12-hour Cell Viability Assessment for the High-Throughput Transcriptomics (HTTr) Platform, in MCF-7 cells cultured in phenol red-free DMEM + 10% charcoal-stripped fetal bovine serum, Harrill Lab (AID 2283977)
Method in brief: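 Membrane integrity was scored via propidium iodide dye exclusion imaging, fitted in both directions relative to DMSO. Compounds ran as eight-point dilutions for 12 hours on MCF-7 grown in phenol red-free DMEM plus 10% charcoal-stripped serum.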

[6] = CCTE_Harrill_HTTr_Viability_PRF_DMEM_24hr: (Pilot) CCTE's 24-hour Cell Viability Assessment for the High-Throughput Transcriptomics (HTTr) Platform, in MCF-7 cells cultured in phenol red-free DMEM + 10% charcoal-stripped fetal bovine serum, Harrill Lab (AID 2283980)
Method in brief: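 Propidium iodide exclusion imaged at 24 h after dosing scores viability; cells were MCF-7 grown in phenol red-free DMEM plus 10% charcoal-stripped serum, tested in eight concentrations, fitted in both directions against DMSO.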

[7] = CCTE_Harrill_HTTr_Apoptosis_DMEM_6hr: (Pilot) CCTE's 6-hour Apoptosis Assessment for the High-Throughput Transcriptomics (HTTr) Platform, in MCF-7 cells cultured in DMEM + 10% fetal bovine serum, Harrill Lab (AID 2283981)
Method in brief: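 MCF-7 cells grown in DMEM + 10% FBS were exposed for 6 hours to an eight-point dilution series. CellEvent Caspase 3/7 Green signal was imaged; activity fitted bidirectionally against DMSO.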

[8] = CCTE_Harrill_HTTr_Apoptosis_DMEM_12hr: (Pilot) CCTE's 12-hour Apoptosis Assessment for the High-Throughput Transcriptomics (HTTr) Platform, in MCF-7 cells cultured in DMEM + 10% fetal bovine serum, Harrill Lab (AID 2283982)
Method in brief: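 Caspase-3/7 activity was measured by high-content imaging (CellEvent Caspase 3/7 Green) after a 12-hour exposure of MCF-7 cells grown in DMEM with 10% FBS. Eight-point concentration series, fitted bidirectionally against vehicle.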

[9] = molecular target: Retinoic acid receptor RXR-alpha (Homo sapiens) (UniProt P19793); test: TOX21_TR_RXR_BLA_Antagonist_Followup_ratio: Tox21 Thyroid Hormone Receptor beta Retinoid X Receptor alpha (RXRa) Antagonism Beta-lactamase (BLA) Follow-Up Assay, Ratio (AID 2283972; active = hit-call score of the fitted dose curve at least 0.9, where 1 is the maximum)
Retinoic acid receptor RXR-alpha (Homo sapiens), sequence (P19793 whole entry, looked up, the tested form may be a part): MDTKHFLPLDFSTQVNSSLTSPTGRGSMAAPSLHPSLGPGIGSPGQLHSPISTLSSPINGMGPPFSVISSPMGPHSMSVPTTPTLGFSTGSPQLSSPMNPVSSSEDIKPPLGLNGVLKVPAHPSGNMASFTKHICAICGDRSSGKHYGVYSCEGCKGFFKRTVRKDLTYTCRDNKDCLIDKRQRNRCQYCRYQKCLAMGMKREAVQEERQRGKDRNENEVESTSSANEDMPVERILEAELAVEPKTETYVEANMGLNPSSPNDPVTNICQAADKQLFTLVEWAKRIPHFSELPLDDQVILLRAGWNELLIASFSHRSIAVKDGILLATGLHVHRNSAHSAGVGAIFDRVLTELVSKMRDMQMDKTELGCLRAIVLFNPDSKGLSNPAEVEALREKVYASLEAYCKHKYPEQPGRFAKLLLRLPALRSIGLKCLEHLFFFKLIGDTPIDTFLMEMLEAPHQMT
Method in brief: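 Beta-lactamase reporter readout as cleaved/uncleaved substrate ratio (460:530 nm) after 2 h substrate loading at room temperature. GAL4-RXRa bla HEK293T cells were exposed 16 h at 37C to 11-point compound series; loss of signal scored against DMSO baseline.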

[10] = TOX21_TR_RXR_BLA_Antagonist_Followup_viability: Viability Assessment in the Tox21 Thyroid Hormone Receptor beta Retinoid X Receptor alpha (RXRa) Antagonism Beta-lactamase (BLA) Follow-Up Assay (AID 2283979; active = hit-call score of the fitted dose curve at least 0.9, where 1 is the maximum)
Method in brief: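 Follow-up compounds (11 concentrations, triplicate) were incubated 16 h at 37C/5% CO2 with HEK293T RXRa-bla cells seeded at 2,500/well in charcoal-stripped-serum medium. ATP content by CellTiter-Glo luminescence gave viability; curves fitted in both directions against DMSO.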

Measured: AC50

CC(C)(c1ccc(O)cc1)c1ccc(O)cc1
not listed: [9] | [10]
inactive: all other assays above

C=CCOC(Cn1ccnc1)c1ccc(Cl)cc1Cl (stereo not given)
not listed: [9] | [10]
inactive: all other assays above

C[C@]12CC[C@@H]3c4ccc(O)cc4C[C@@H](CCCCCCCCCS(=O)CCCC(F)(F)C(F)(F)F)[C@H]3[C@@H]1CC[C@@H]2O (stereo not given in full)
inactive: all assays above

CC(=O)[C@H]1CC[C@H]2[C@@H]3CCC4=CC(=O)CC[C@]4(C)[C@H]3CC[C@]12C
inactive: [10]

C[C@]12C[C@H](O)[C@H]3[C@@H](CCC4=CC(=O)CC[C@@]43C)[C@@H]1CC[C@@H]2C(=O)CO
inactive: [10]

Cc1nn(C)c(Oc2ccccc2)c1C=NOCc1ccc(C(=O)OC(C)(C)C)cc1
not listed: [9] | [10]
inactive: all other assays above

S=C([S-])NCCNC(=S)[S-].[Mn+2]
not listed: [9] | [10]
inactive: all other assays above

N[C@@H](Cc1cc(I)c(Oc2ccc(O)c(I)c2)c(I)c1)C(=O)O
not listed: [9] | [10]
inactive: all other assays above

CC(C)CCCCCCc1ccc(O)cc1
active: [2] 55.5 µM | [3] 69.4 µM | [4] 55.7 µM | [5] 69.2 µM | [6] 64.3 µM | [8] 63.2 µM
inactive: [1] | [7]
